Hits are enriched below; roughly 2.1% of the tested compounds scored in any of these assays.
Giardia killer: kills Giardia lamblia; Giardia lamblia trophozoite viability; activity change, % at 7.66 µM, hits read low; 340,000 tested, 0.15% active; AID 540267; in the data active = activity change below about -80%; inconclusive = between about -30% and that limit;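 also: parasites exposed to compound for two days anaerobically before the ATP read; % is scaled to controls: 0 for no effect and ±100 for the full control effect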
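Trophozoite viability was measured as ATP-dependent luminescence, read 15-30 min after reagent addition. Before that, parasites at 100 cells/well were exposed to compounds for 48 h, anaerobically, at 37 deg C.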
uPA generation: cell surface uPA generation inhibition; cell surface uPA generation assay, qHTS; Potency, µM (highest dose often 38.3 µM), for the others: at the highest dose activity change, negative = inhibition, actives largely listed as inhibitors; 330,000 tested, 0.31% active; AID 540303; active = well fitted inhibition curve with a large enough effect; inconclusive = small, poorly fitted or top-dose-only effect; inactive = no such curve, though single readings can be large or run the other way; tested in mouse RAW 264.7 cells; also: potency is read from the fitted curve at half-maximal effect; % is scaled to controls: 0 for no effect and ±100 for the full control effect; nearly all actives have a fitted effect of over 55% in size
p53 reactivator: restores transcriptional activity of mutant p53. H1299 p53-A138V BP100-luciferase reporter, luminescence, 24 h. Potency, µM (top dose mostly 92.2 µM), without a hit: at the top dose activity change, positive = activation, hits mostly activators. 320,000 tested, 0.063% active; also: potency is read from the fitted curve at half-maximal effect; % of control where 0% means no effect; nearly all actives have a fitted effect of over 45% in size
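H1299 (p53-null), stable ts p53-A138V + BP100-Luc; 1000 cells/well, Opti-MEM/10% FBS; cpd 4 pt, 1:5; 24 h, 37 deg C, 5% CO2; detection reagent 10 min RT; luminescence.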
B2AR arrestin: beta2AR (human) beta-arrestin recruitment activity; P07550; Potency, µM (titrated, usually from 46.1 µM), for the others: top-dose activation, hits mostly activators; beta-arrestin recruitment to beta2AR, cell-based reporter; AID 492947; 330,000 tested, 0.02% active;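 also: potency is read from the fitted curve at half-maximal effect; 0% = DMSO controls and full agonism = EC100 isoproterenol or metaproterenol; nearly all actives have a fitted effect of over 65% in size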
Target sequence (P07550 whole entry, looked up): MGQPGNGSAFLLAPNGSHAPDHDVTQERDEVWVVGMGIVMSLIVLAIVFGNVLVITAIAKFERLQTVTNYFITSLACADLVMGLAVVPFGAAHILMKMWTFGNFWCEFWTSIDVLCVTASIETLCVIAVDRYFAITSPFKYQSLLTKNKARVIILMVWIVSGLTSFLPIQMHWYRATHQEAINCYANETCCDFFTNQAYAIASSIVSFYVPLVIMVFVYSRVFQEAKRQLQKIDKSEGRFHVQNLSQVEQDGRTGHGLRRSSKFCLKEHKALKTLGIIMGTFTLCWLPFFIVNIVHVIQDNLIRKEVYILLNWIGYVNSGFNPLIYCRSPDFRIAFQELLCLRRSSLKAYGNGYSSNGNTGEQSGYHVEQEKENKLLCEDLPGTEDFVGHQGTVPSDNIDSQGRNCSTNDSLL
ClpP mod: qHTS Assay for Activators of ClpP. ATP-dependent Clp protease proteolytic subunit (Bacillus subtilis (strain 168)), P80244. purified B. subtilis ClpP, FRET peptide cleavage, 20 min. Potency, µM (titrated, usually from 57.5 µM), for inactives: top-dose activity change, negative = active. 340,000 tested, 1.9% active. AID 651965, 2013; active = well fitted falling curve with a large enough effect; inconclusive = small, poorly fitted or top-dose-only effect; inactive = no such curve, though single readings can be large or run the other way; also: potency is read from the fitted curve at half-maximal effect; the source files actives as falling curves though it sought activators and does not explain the sign; nearly all actives have a fitted effect of over 65% in size
Target sequence (P80244 whole entry, looked up): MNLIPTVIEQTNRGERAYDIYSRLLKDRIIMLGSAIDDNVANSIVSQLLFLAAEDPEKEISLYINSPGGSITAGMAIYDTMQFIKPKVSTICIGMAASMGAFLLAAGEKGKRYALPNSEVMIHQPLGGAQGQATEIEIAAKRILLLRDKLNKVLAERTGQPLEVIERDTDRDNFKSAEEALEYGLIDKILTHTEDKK
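Buffer: 100 mM Tris/HCl pH8, 100 mM KCl, 0.05% low protease BSA, 2.5% glycerol, 0.01% Tween-20. ClpP 10 microg/mL final; 20 min RT; delta FRET normalized to ADEP and DMSO controls.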
Mito fusion yeast: inhibitors of mitochondrial division or activators of mitochondrial fusion; 320,000 tested, 0.23% active; Potency, µM (top dose mostly 46.1 µM), for the others: at the highest dose growth rescue (activation), hits mostly activators; S. cerevisiae fusion-defective mutant growth rescue, CellTiterGlo 48 h; also: potency is read from the fitted curve at half-maximal effect; % of control where 0% means no effect; nearly all actives have a fitted effect of over 45% in size
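Temperature-sensitive fusion-defective S. cerevisiae (e.g. fzo1-1, mgm1-5) were grown with compound in YPEG medium (3% ethanol, 3% glycerol) for 48 hours at 37C. Growth rescue was measured as viability by CellTiterGlo luminescence after 10 minutes at ambient.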
Active calls of the source: *; ? = inconclusive; / = not tested or not shown. Unless noted, calls follow the shape of the dose curve; as a rule, active = well fitted curve in the direction sought with a large enough effect; inconclusive = small, poorly fitted or top-dose-only effect, or another doubt; inactive = no such curve, though single readings can be large; an effect the other way counts as inactive or inconclusive.

SMILES | Giardia killer | uPA generation | p53 reactivator | B2AR arrestin | ClpP mod | Mito fusion yeast
COc1cccc(NC(=O)Cn2c(=O)n(CC(=O)NCc3ccc(C)cc3)c(=O)c3sccc32)c1 | / | / | / | / | -9% | /
COCCC1CCCCN1C(=O)c1cc(COc2ccc(C)nc2)on1 (centres undefined) | 4 | ? | 6% | 12% | 0% | 0%
COc1ccc(C2Nc3ccccc3-c3cc(C)nn32)c(OC)c1 (centres undefined) | / | / | / | / | 32µM* | /
COc1cc(CN2CCc3ccccc3C2)cc([N+](=O)[O-])c1O | 3 | -3% | -17% | -1% | -3% | 0%
CC(C)(O)C#Cc1ccc(N2C(c3ccsc3)=Cc3ccc(F)cc3C2c2c[nH]c3ccccc23)cc1 (centres undefined) | / | / | / | / | 5% | /
Cc1onc(-c2ccccc2)c1C(=O)Nc1ncc([N+](=O)[O-])s1 | -94* | -6% | -4% | 0% | / | 1%
COc1ccc(-n2c(/C=C/c3cccc4ccccc34)nc3ccccc3c2=O)cc1Cl | / | / | / | / | 2% | /
Cn1nnnc1Sc1ncnc2scc(-c3cccc(Br)c3)c12 | ? | 8.9µM* | -15% | 0% | / | /
Cc1cccc(-c2nnc(-c3ccc(N)cc3)o2)c1 | -10 | -6% | ? | 0% | 28µM* | 14%
COc1ccc(-c2nc(-c3ccccc3)c(-c3cccs3)[nH]2)cc1OC | -2 | 3% | -7% | 3% | 28µM* | 6%
COc1cc2[nH]c(=O)n(CCC(=O)N3CCC(N4CCCCC4)CC3)c(=O)c2cc1OC | -6 | 2% | -12% | 0% | 32µM* | -1%
CCC1CSC(=Nc2ccc(C)cc2)N1C(=O)CN1C(=O)NC2(CCCC2)C1=O (centres undefined) | -3 | 8.9µM* | / | 0% | 0% | -10%
O=C1CCCc2c1cc(C(=O)NCc1ccco1)c(=O)n2-c1ccc(Cl)cc1 | 20 | 3% | 1% | 0% | 20µM* | -6%
Cc1cccc(OC(C)C(=O)N2CCC(c3nc4ccccc4o3)CC2)c1C (centres undefined) | / | / | / | / | 1% | /
O=c1c2c(nc3cc(-c4ccc(F)cc4)[nH]n13)CCCC2 | -30 | -12% | 7% | -1% | 10µM* | 12%
O=C(N/N=C/c1ccc(Cl)cc1)c1cc2c(s1)-c1ccccc1CC2 | 13 | 1% | -9% | 0% | 28µM* | 1%
C=CCNc1nc(NCCOc2ccccc2Cl)c2sc(-c3ccccc3)cc2n1 | / | / | / | / | 28µM* | /
C=CC(=O)NN(C)c1ncc(C(F)(F)F)cc1Cl | 17 | 3.5µM* | -1% | 1% | 0% | 0%
O=C(CCCOc1ccccc1)Nc1ccc(Br)cc1 | 0 | 0% | / | / | 1% | /
CCOC(=O)c1c(NC(=O)COc2ccc(Cl)cc2Cl)sc2c1CCCCC2 | / | / | / | / | 2% | /
Cc1ccc(-n2ncc(Br)c(Br)c2=O)cc1 | 11 | 13µM* | -9% | 0% | 1% | -9%
CC1CCc2c(sc(NC(=O)COC(=O)c3ccccc3NCc3ccco3)c2C#N)C1 (centres undefined) | -2 | / | 8% | 0% | 13µM* | 6%
CN(C(=O)COC(=O)c1ccc2ccccc2n1)c1ccccc1 | 20 | 1% | 3% | -1% | 10µM* | /
CC1(C)CC(=O)C2=C(C1)c1c(ccc3ccccc13)NC2c1ccc(OCC(=O)O)cc1 (centres undefined) | 5 | 19% | 10% | -1% | 4% | -2%
Cc1oc2ncn(C)c(=O)c2c1C(=O)NCc1ccccc1 | / | / | / | / | -3% | /
SMILES | Giardia killer | uPA generation | p53 reactivator | B2AR arrestin | ClpP mod | Mito fusion yeast
CCOc1ccc(NC(=O)c2oc3ccccc3c2NC(=O)COc2cccc(OC)c2)cc1 | / | / | / | / | 33% | /
Cc1ccc2nc(NC(=O)c3cc(-c4ccco4)nc4ccccc34)sc2c1 | 0 | 1% | ? | 0% | 18µM* | -6%
O=C(Cc1ccc(N2CCNC2=O)cc1)N1CCCC(Nc2cccc(F)c2)C1 (centres undefined) | -30 | 1.4µM* | -6% | 0% | 1% | 7%
CCn1c(CSc2nccn2C)nc2cc(C(=O)O)ccc21 | -2 | -2% | -9% | 0% | -29% | -3%
CCC(C)c1ccccc1NC(=O)COC(=O)c1ccc2c(c1)S(=O)(=O)c1ccccc1C2=O (centres undefined) | 15 | 8% | 4% | -1% | 22µM* | -12%
COC(=O)c1c(NC(=O)c2c(-c3ccccc3Cl)noc2C)sc2c1CCC2 | 11 | 6% | 0% | 0% | 32µM* | 2%
COc1cccc(-c2nnc(-c3ccc(C(F)(F)F)cc3)o2)c1 | -8 | 4% | ? | 1% | -26% | 1%
CCOC(=O)c1sc(C)c2c(=O)n(CC(=O)c3ccc(Br)cc3)nnc12 | -2 | -1% | 7% | 0% | 1% | -6%
O=C(O)/C=C\C(=O)Nc1ccccc1C(=O)NCc1ccccc1 | 30 | -1% | 2% | -1% | 4µM* | 0%
CS(=O)(=O)N(Cc1ccccc1)c1ccc(C(=O)Nc2ccc(Cl)cc2)cc1 | / | / | / | / | 0% | /
COc1cc(CN2CCc3ccccc3C2)ccc1O | 3 | 2.8µM* | -14% | 0% | 2% | -3%
Cc1cc(=O)oc2cc(OCC(=O)Nc3c(C)n(C)n(-c4ccccc4)c3=O)c(Cl)cc12 | -17 | -1% | -1% | 0% | 32µM* | 1%
Cc1ccc(OCCSc2nc3ccc(NC(=O)c4ccc5c(c4)OCO5)cc3s2)cc1 | / | / | / | / | 1% | /
CCn1ncc(Br)c1C(=O)Nc1sc2c(c1C(N)=O)CCC2 | 0 | 3% | 6% | 0% | -4% | 20µM*
CC(C)Cc1nc(N2CCN(C(=O)C(C)C)CC2)c(C#N)c2c1CCC2 | 14 | 1% | 8% | -2% | 20µM* | ?
COC(=O)CN1C(=S)N(c2ccc(Cl)cc2)C(=O)C1CC(=O)Nc1ccccc1 (centres undefined) | 25 | 2% | -13% | 0% | 13µM* | 0%
Cc1ccc(-c2nnc3c(C(F)(F)F)nc4ccccc4n23)cc1 | -3 | -2% | 9% | 0% | 13µM* | -1%
Cc1ccc(OCCn2c(C)nc3ccccc32)cc1 | 6 | -11% | / | 1% | / | -8%
CCC(=O)Oc1ccc2oc(=O)cc(C)c2c1 | 3 | 1% | ? | -1% | -6% | -5%
COc1ccc(-c2cn3nc(N4CCCC(C(=O)NCc5ccc(Cl)cc5)C4)sc3n2)cc1 (centres undefined) | / | / | / | / | 2% | /
COCCOc1ccc(C(F)(F)F)cc1NC(=O)c1ccccc1F | 0 | 0% | 7% | 0% | 25µM* | 6%

Screening results from PubChem.
